The supplement of paper PMC12645437, “Orthogonal IMiD-Degron Pairs Induce Selective Protein Degradation in Cells” (ACS Chemical Biology, 2025)
Whole data set: some 8,300 sequences, median “log2 fold change of degron read counts, EGFP-low vs EGFP+ sorted cells (limma voom), compound-induced degradation” near -1.1, cut for the highest 2% near 3.2. The sample holds the highest values, similar sequences and a random draw of the others, so the mix is not that of the screen.

T1: CRBN, Q96SW2
T1 chain: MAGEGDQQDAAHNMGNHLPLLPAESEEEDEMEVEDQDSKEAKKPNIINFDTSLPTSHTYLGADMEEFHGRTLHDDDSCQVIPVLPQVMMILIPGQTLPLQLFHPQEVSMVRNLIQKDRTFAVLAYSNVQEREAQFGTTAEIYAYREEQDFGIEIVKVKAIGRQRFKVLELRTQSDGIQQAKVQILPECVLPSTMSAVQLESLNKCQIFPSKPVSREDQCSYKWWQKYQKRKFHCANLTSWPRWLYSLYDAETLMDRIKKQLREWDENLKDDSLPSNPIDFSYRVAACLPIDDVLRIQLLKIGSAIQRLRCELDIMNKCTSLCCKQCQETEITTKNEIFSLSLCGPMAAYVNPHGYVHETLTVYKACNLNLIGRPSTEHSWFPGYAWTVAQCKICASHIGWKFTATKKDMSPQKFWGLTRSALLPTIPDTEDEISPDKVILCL


Biological target: T1, CRBN, Q96SW2
Test: log2 fold change of degron read counts, EGFP-low vs EGFP+ sorted cells (limma voom), compound-induced degradation; higher = more compound-induced degradation of the degron-EGFP fusion; degrons are variants of IKZF1/3 zinc finger 2; compound dose not given here
Conditions: Jurkat, 18 h
[1] = compound: compound 19 (5-tert-butyl-thalidomide)
[2] = compound: compound 22 (5-morpholino-thalidomide)
[3] = compound: compound 33 (diphenyl IMiD analogue)
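Also: pooled lentiviral library of zinc finger degron-EGFP fusions in mCherry-positive Jurkat cells, FACS-sorted after compound exposure, with degron abundance counted by next-generation sequencing.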

Sequence	log2 fold change of degron read counts [1]	log2 fold change of degron read counts [2]	log2 fold change of degron read counts [3]	log2 fold change of degron read counts (compound: thalidomide)
LDCNQCGFQCTQKGNLLRHIKL [46L_47D_49N_50Q_52G_53F_54Q_55C_67L_, Q9UKT9]	-2.46	-2.61	-2.96	-1.93
FICPVCGATFTQKGNLLRHIKL [46F_47I_49P_50V_52G_53A_54T_55F_67L_, Q9UKT9]	-1.38	1.38	1.48	1.83
FKCEICGHHFTQKGNLLRHIKL [46F_47K_49E_50I_52G_53H_54H_55F_67L_, Q9UKT9]	-3.82	-3.97	-3.56	-3.72
FNCNQCGRPFTQKGNLLRHIKL [46F_47N_49N_50Q_52G_53R_54P_55F_67L_, Q9UKT9]	-1.93	-2	-2.66	-2.05
FVCPQCGAMFTQKGNLLRHIKL [46F_47V_49P_50Q_52G_53A_54M_55F_67L_, Q9UKT9]	-2.14	-0.591	0.3	-0.862
FECPQCGAFFTQKGNLLRHIKL [46F_47E_49P_50Q_52G_53A_54F_55F_67L_, Q9UKT9]	-2.8	-3.69	-1.82	-1.91
FECDQCGAAFTQKGNLLRHIKL [46F_47E_49D_50Q_52G_53A_54A_55F_67L_, Q9UKT9]	-1.3	-3.38	-1.76	-1.6
FTCEQCGACFTQKGNLLRHIKL [46F_47T_49E_50Q_52G_53A_54C_55F_67L_, Q9UKT9]	-1.75	-1.02	0.816	0.182
FWCPQCGAVFTQKGNLLRHIKL [46F_47W_49P_50Q_52G_53A_54V_55F_67L_, Q9UKT9]	-0.18	1.02	0.693	-0.596
FTCEICGAMFTQKGNLLRHIKL [46F_47T_49E_50I_52G_53A_54M_55F_67L_, Q9UKT9]	0.136	0.966	1.62	1.82
FYCEICGAMFTQKGNLLRHIKL [46F_47Y_49E_50I_52G_53A_54M_55F_67L_, Q9UKT9]	3.62	3.42	2.55	0.91
FICEICGAMFTQKGNLLRHIKL [46F_47I_49E_50I_52G_53A_54M_55F_67L_, Q9UKT9]	-0.357	1.35	2.3	2.13
FACPQCGAAFTQKGNLLRHIKL [46F_47A_49P_50Q_52G_53A_54A_55F_67L_, Q9UKT9]	1.65	-0.791	0.0272	-1.04
FYCEVCGAGFTQKGNLLRHIKL [46F_47Y_49E_50V_52G_53A_54G_55F_67L_, Q9UKT9]	3.31	3.22	2.6	0.445
FLCEVCGAGFTQKGNLLRHIKL [46F_47L_49E_50V_52G_53A_54G_55F_67L_, Q9UKT9]	2.28	-0.0355	1.42	1.08
FECEVCGAGFTQKGNLLRHIKL [46F_47E_49E_50V_52G_53A_54G_55F_67L_, Q9UKT9]	1.72	-1.52	0.852	1.21
FCCEVCGAGFTQKGNLLRHIKL [46F_47C_49E_50V_52G_53A_54G_55F_67L_, Q9UKT9]	3.35	1.74	1.47	1.17
FACEVCGAGFTQKGNLLRHIKL [46F_47A_49E_50V_52G_53A_54G_55F_67L_, Q9UKT9]	3.4	1.13	-0.271	0.383
FRCEVCGAGFTQKGNLLRHIKL [46F_47R_49E_50V_52G_53A_54G_55F_67L_, Q9UKT9]	2.66	2.02	2.33	1.57
FFCEVCGAGFTQKGNLLRHIKL [46F_47F_49E_50V_52G_53A_54G_55F_67L_, Q9UKT9]	3.65	2.72	1.51	0.512
FGCEVCGAGFTQKGNLLRHIKL [46F_47G_49E_50V_52G_53A_54G_55F_67L_, Q9UKT9]	1.93	-0.105	0.538	-0.636
FICEVCGAGFTQKGNLLRHIKL [46F_47I_49E_50V_52G_53A_54G_55F_67L_, Q9UKT9]	-0.137	2.66	2.12	2.56
FDCEVCGAGFTQKGNLLRHIKL [46F_47D_49E_50V_52G_53A_54G_55F_67L_, Q9UKT9]	1.18	-1.45	-1.35	-0.721
FQCEVCGAGFTQKGNLLRHIKL [46F_47Q_49E_50V_52G_53A_54G_55F_67L_, Q9UKT9]	2.45	1.65	1.38	3.21
FHCEVCGAGFTQKGNLLRHIKL [46F_47H_49E_50V_52G_53A_54G_55F_67L_, Q9UKT9]	3.18	1.07	2.01	-0.276
